This note sets out measurements from PubChem BioAssay AID720540 (National Center for Advancing Translational Sciences (NCATS), 2013).

About 460 (35%) of roughly 1,300 compounds were called active. Not shown: some 39% with an inconclusive outcome. The list shows a part of the results. Values without a mark were called inactive. Calls follow the shape of the dose curve; as a rule, active = well fitted inhibition curve with a large enough effect; inconclusive = small, poorly fitted or top-dose-only effect; inactive = flat fitted curve, though single readings scatter.
Potency is read from the fitted curve at half-maximal effect.

Chain of Protein phosphatase EYA2 (Homo sapiens) (O00167 whole entry, looked up): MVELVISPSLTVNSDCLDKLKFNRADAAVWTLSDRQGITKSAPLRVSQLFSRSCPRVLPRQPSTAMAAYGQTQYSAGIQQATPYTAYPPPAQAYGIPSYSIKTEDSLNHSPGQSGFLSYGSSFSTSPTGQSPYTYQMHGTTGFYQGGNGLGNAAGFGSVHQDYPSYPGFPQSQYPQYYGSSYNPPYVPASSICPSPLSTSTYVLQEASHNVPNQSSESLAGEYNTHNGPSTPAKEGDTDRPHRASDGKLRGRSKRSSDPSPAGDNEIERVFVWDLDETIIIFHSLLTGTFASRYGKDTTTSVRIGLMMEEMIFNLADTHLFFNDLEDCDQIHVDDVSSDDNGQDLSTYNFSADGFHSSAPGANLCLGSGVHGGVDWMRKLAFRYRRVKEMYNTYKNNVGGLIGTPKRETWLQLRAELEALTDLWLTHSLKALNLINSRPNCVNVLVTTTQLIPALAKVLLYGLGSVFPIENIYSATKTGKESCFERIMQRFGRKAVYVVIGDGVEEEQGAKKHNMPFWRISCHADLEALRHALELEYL

The assay deals with Protein phosphatase EYA2 (Homo sapiens) (UniProt O00167). Nature of the assay: qHTS for Inhibitors of the Phosphatase Activity of Eya2: Confirmatory Assay for Cherry-picked Compounds. Also: nearly all actives have a fitted effect of over 65% in size.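 As to activity change, negative = inhibition: 0% = DMSO wells and -100% = EGTA control giving full inhibition.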 The settings on record: purified EYA2 phosphatase activity, qHTS confirmation; series mostly up to 46.1 µM; activity change, negative = inhibition: at the top concentration. The method in brief:
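Eya2 (0.2 uM working solution) preincubated 10 min at room temperature with compound in pH 7.5 HEPES buffer with MgCl2, BSA, DTT. OMFP added (50 uM working solution), 10 min more; fluorescence 485/525 nm, normalized to EGTA and DMSO.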
Turning to `Cc1ccc(N=Cc2cccc(O)c2O)c(C)c1`, the “activity change, negative = inhibition” value is -21.4%.
As for `CCn1cc(C(=O)N[C@@H](C)C(=O)NCCCn2ccnc2)c(=O)c2cc3c(cc21)OCO3`, the “activity change, negative = inhibition” value was -9.75%.
In the case of `CCN(CC)c1ccc(NC(=O)COC(=O)CSc2ccc(Br)cc2C)cc1`, the Potency is 12 µM (active).
Take `Nc1ccccc1C(=O)NNc1c2ccccc2nc2ccccc12`: the Potency was 8.49 µM (active).
In the case of `O=C(Cn1c(C(=O)N2CCc3ccccc3C2)cc2sccc21)c1ccccc1`, the “activity change, negative = inhibition” value is -25.1%.
In the case of `O=C(NC1CCCCC1)N1CCN(C2CCCCC2)CC1`, the “activity change, negative = inhibition” value is 2.04%.
As for `O=C(NN=C1CCCC1)c1[nH]c2ccc(Br)cc2c1-c1ccccc1`, the “activity change, negative = inhibition” value was -27.5%.
As for `Cc1ccc(NC(=S)N2CCc3[nH]c4ccccc4c3C2)cc1`, the “activity change, negative = inhibition” value is -30%.
In the case of `Cc1ccc(C2CC(c3ccc(Br)cc3)=NN2C(=O)CSC2=NN3CCCC(=O)N=C3S2)cc1` (stereo not given), the “activity change, negative = inhibition” value was -26.2%.
On to `O=C(O)c1ccc(CSc2nc3ccccc3c(=O)n2-c2ccccc2)cc1`, for which the “activity change, negative = inhibition” value is -26.9%.
With `NCC(=O)Nc1ccc(Cl)cc1C(=O)c1ccc[nH]1`, the “activity change, negative = inhibition” value is -11.7%.
For `Cc1cc2oc(C(=O)N3CCN(Cc4ccccc4)CC3)c(C)c2cc1C`, the “activity change, negative = inhibition” value was -28.7%.
Regarding `Cc1cc(C)c(OCCCCN(C)Cc2ccccc2)c(C)c1`, the “activity change, negative = inhibition” value was 22.9%.
Regarding `CCN(C)c1ccc(/C=C/c2ccnc3ccccc23)cc1`, the Potency was 21.3 µM (active).
The same measure, in the same setting: for `COc1ccc(NC(=O)CSc2ccc(-c3ccccn3)nn2)cc1OC` the value was 3.79 µM (active).
For the compound `Cc1c(C(=O)/C=C/N(C)C)nnn1-c1ccc(Cl)cc1Cl`, the “activity change, negative = inhibition” value is -1.95%.
For `CCCCC(=O)NC(c1cccc([N+](=O)[O-])c1)c1ccc2cccnc2c1O` (stereo not given), the Potency is 4.26 µM (active).
For `COc1ccccc1Nc1cc(C)nc2c(C)ccc([N+](=O)[O-])c12`, the Potency was 19 µM (active).
`O=C1/C(=C/C=C/c2ccco2)SC(=S)N1NS(=O)(=O)c1ccccc1`: the Potency was 7.57 µM (active).
With `CCC(C)Nc1nc(-c2ccccn2)nc2ccccc12` (stereo not given), the Potency is 8.49 µM (active).
Still for that read-out and setting: for `Cc1cnc2c(C)ccc(C)c2c1/C=C/c1ccc(N(C)C)cc1` the value was 6.01 µM (active).
Take `C#Cc1cccc(NC(=O)CSc2nnc(-c3ccc(C(F)(F)F)cn3)o2)c1`: the Potency was 15.1 µM (active).
For the compound `COc1ccccc1-n1c(SCC(=O)Nc2cc(C)on2)nc2c(c1=O)SCC2`, the “activity change, negative = inhibition” value is -20.4%.
In the case of `CC(=O)Nc1ccc(S(=O)(=O)Nc2cccc3cccnc23)cc1`, the Potency was 4.78 µM (active).
Turning to `COc1cc(N=c2oc3c(C)ncc(CO)c3cc2C(N)=O)cc(OC)c1OC`, the Potency was 6.75 µM (active).
For `COc1ccccc1C(CCNCc1ccc(N(C)C)cc1)c1ccc(OC(C)C)cc1` (stereo not given), the Potency was 6.01 µM (active).
Turning to `Cc1ccc(NC(=O)COc2ccc(S(=O)(=O)N3CCOCC3)cc2)cc1`, the “activity change, negative = inhibition” value is -10.9%.
As to `O=C(NC1CC1)c1ccc2nc(-c3ccco3)c(-c3ccco3)nc2c1`, the Potency was 13.5 µM (active).
Take `CN(C)c1ccc(C=C2c3ccccc3-c3ccccc32)cc1`: the Potency is 7.57 µM (active).
On the same count and under the same terms, to `CC(C(=O)O)N1C(=O)/C(=C/C=C/c2ccco2)SC1=S` (stereo not given) belongs 3.79 µM (active); to `NC(=O)c1ccc(-c2nnc(Nc3ccc(S(N)(=O)=O)cc3)c3ccccc23)cc1`, 13.5 µM (active).
With `O=S(=O)(Nc1nnc(-c2ccccc2)s1)c1ccc(Cl)cc1`, the Potency was 15.1 µM (active).
Turning to `COc1ccc(Nc2nnc(-c3ccc(C(N)=O)cc3)c3ccccc23)cc1`, the Potency was 4.78 µM (active).
`CCc1nnc(NS(=O)(=O)c2ccc(NCc3cc(Cl)cc(Cl)c3O)cc2)s1`: the Potency was 2.39 µM (active).
On to `CN(C)c1ccc(N=c2sc3ccccc3n2C)cc1`, for which the Potency was 7.57 µM (active).
On to `Cc1cccc(-n2c(O)c(C=Nc3ccccc3)c3ccccc3c2=O)n1`, for which the “activity change, negative = inhibition” value was -24.5%.
As to `O=C(Nc1nc(-c2ccccn2)cs1)c1cccc(S(=O)(=O)N2CCOCC2)c1`, the Potency was 1.51 µM (active).
As to `CC1CCN(C2=C(NS(=O)(=O)c3ccc(Br)cc3)C(=O)c3ccccc3C2=O)CC1`, the Potency is 3.79 µM (active).
In the case of `CN(C)c1ccc(/C=C2\CCc3cc(N)ccc32)cc1`, the Potency is 8.49 µM (active).
On to `COc1ccccc1/C=C/C(=O)Oc1cccc2cccnc12`, for which the Potency is 9.53 µM (active).
Turning to `O=C1C(N2CCOCC2)=Cc2cccc3cccc1c23`, the Potency was 19 µM (active).
Turning to `C[C@H](CCC(=O)NCC(=O)O)[C@H]1CC[C@H]2[C@@H]3[C@H](O)C[C@@H]4C[C@H](O)CC[C@]4(C)[C@H]3C[C@H](O)[C@]12C`, the “activity change, negative = inhibition” value was -6.72%.
As for `C/C(N)=C(/C#N)C(=O)CSc1nnc(Nc2cccc(C)c2)s1`, the “activity change, negative = inhibition” value is -14.6%.
Still for that read-out and setting: for `COc1ccc(-c2nc(N)ncc2-c2csc(C)n2)c(O)c1` the value was -21.3%.
Take `CN1CCN(C(c2ccccn2)c2cc(Cl)c3cccnc3c2O)CC1` (stereo not given): the Potency is 2.39 µM (active).
Consider `CSCc1cc(N(C)c2ccccc2)nc(-c2ccccn2)n1`, for which the Potency was 15.1 µM (active).
For `O=C(O)CSCc1nc2cccnc2n1C1CCCCC1`, the “activity change, negative = inhibition” value is -11.2%.
For `N#C/C(=C\c1ccc(-c2ccc(C(=O)O)cc2)o1)C(=O)Nc1ccc(F)cc1`, the Potency is 16.9 µM (active).
On to `CNC(=O)c1cc2c(cn1)[nH]c1ccccc12`, for which the “activity change, negative = inhibition” value is -20.3%.
Still for that read-out and setting: for `CCn1c2ccccc2c2cc(NC(=O)COC(=O)c3ccc(NC(=O)CC#N)cc3)ccc21` the value was -9.27%; for `Cc1ccc(-n2nnnc2C(=Cc2ccc(N(C)C)cc2)c2nnnn2-c2ccc(C)cc2)cc1`, -11.3%; for `NC(=O)C1CCN(c2oc(-c3cccs3)nc2S(=O)(=O)c2ccc(Br)cc2)CC1`, -28.4%.
Consider `O=C(O)c1ccc2c(=O)n3cc(C(=O)c4ccccc4O)cc(Cl)c3nc2c1`, for which the Potency is 15.1 µM (active).
In the case of `Cn1c(=O)cc2c3c(c(N4CCCCC4)ccc31)C(=O)c1ccccc1-2`, the Potency is 3.38 µM (active).
With `O=C(Oc1ccc(Cl)c2cccnc12)C12CC3CC(CC(C3)C1)C2`, the “activity change, negative = inhibition” value is 0.3%.
As to `O=S(=O)(Nc1nccs1)c1ccc(NCc2cc(Br)cc(Br)c2O)cc1`, the Potency is 1.07 µM (active).
Consider `CCOc1ccccc1O[C@H](c1ccccc1)[C@H]1CNCCO1`, for which the “activity change, negative = inhibition” value is -7.05%.
Same read-out and setting: to `Cc1nc(COC(=O)c2c(C)nn(-c3ccccc3)c2C)cs1` belongs -8.52%.
Consider `CC1CCN(C(=O)Nc2ccc3nc(-c4ccco4)c(-c4ccco4)nc3c2)CC1`, for which the Potency is 6.75 µM (active).
Regarding `CN(C)c1ccc(/C=C/c2ccnc3ccc(-c4ccccc4)cc23)cc1`, the Potency is 21.3 µM (active).
Consider `O=S(=O)(Nc1cccc(-c2cn3cccnc3n2)c1)c1ccc(F)cc1`, for which the Potency was 13.5 µM (active).
In the case of `N#CC1=C(N)n2c(s/c(=C\c3cccs3)c2=O)=C(C#N)C1c1cccs1` (stereo not given), the Potency is 19 µM (active).
In the case of `Cn1c(=O)n(CCO)c(=O)c2c1nc(Br)n2Cc1ccccc1`, the “activity change, negative = inhibition” value is -3.69%.
For `Nc1ccc2nc3c(=O)[nH]c(=S)[nH]c3nc2c1`, the Potency is 6.01 µM (active).
`O=C1c2ccccc2C(=O)N1CCCc1cn(C[C@H]2CC[C@@H]([C@@H]3CC[C@H](Cn4cc(CCCN5C(=O)c6ccccc6C5=O)nn4)O3)O2)nn1`: the “activity change, negative = inhibition” value is -2.94%.
Take `COCc1nnc(NC(=O)c2ccc(S(=O)(=O)N3CCOCC3)cc2)o1`: the “activity change, negative = inhibition” value was -28.2%.
Turning to `CCCCn1nc(C(=O)Nc2ccc3c(c2)OCO3)c2ccccc2c1=O`, the Potency is 12 µM (active).
With `CCNc1ccc2noc3c2c1C(=O)c1ccccc1-3`, the Potency is 6.75 µM (active).
Turning to `Cc1cc(C(=O)O)ccc1-n1c(C)cc(C=C2C(=O)c3ccccc3C2=O)c1C`, the “activity change, negative = inhibition” value is -8.67%.
Take `COc1ccccc1NC(=O)C1=C(C)NC2=C(C(=O)CC(c3ccc(OC)c(OC)c3)C2)C1c1coc2ccccc2c1=O` (stereo not given): the Potency is 21.3 µM (active).
As for `CCC(C)C(CO)NC(=O)/C=C/[C@H]1O[C@@H](n2cnc3c(NC(=O)c4ccccc4)ncnc32)[C@H](O)[C@@H]1O` (stereo not given in full), the “activity change, negative = inhibition” value is -4.92%.
For `N#Cc1ccc(C(=O)N2CCC3CC2c2cc(-c4ccccc4)ccc23)cc1` (stereo not given), the “activity change, negative = inhibition” value was -24.4%.
`CNc1ccc(C=C2C=Cc3ccccc32)cc1`: the Potency is 15.1 µM (active).
In the case of `COc1ccc(N=C2SC(C(=O)N3CCN(c4ccc([N+](=O)[O-])cc4)CC3)CC(=O)N2C)cc1` (stereo not given), the “activity change, negative = inhibition” value is -14.5%.
Take `O=C(Oc1ccc(C(=S)N2CCOCC2)cc1)c1ccc(F)cc1`: the Potency is 7.57 µM (active).
With `O=C(O)c1ccccc1-c1ccccc1C(=O)Nc1ccc2oc(=O)c3ccccc3c2c1`, the Potency was 8.49 µM (active).
On to `Cc1c(CCC(=O)NCCCCCC(=O)O)c(=O)oc2cc3occ(-c4ccccc4)c3cc12`, for which the Potency is 15.1 µM (active).
Turning to `Cc1c(NC(=O)c2ccco2)cccc1C(=O)NN1C(=O)c2ccccc2C1=O`, the “activity change, negative = inhibition” value was -17.1%.
For the compound `O=c1c2ccccc2c(C=Nc2cccc(S(=O)(=O)NC3=NCCCCC3)c2)c(O)n1Cc1ccccc1`, the “activity change, negative = inhibition” value is -13.3%.
With `CC(=O)c1ccc(NS(=O)(=O)c2cccc(C(=O)Nc3ccccc3C(=O)O)c2)cc1`, the Potency was 15.1 µM (active).
Still for that read-out and setting: for `N#C/C(=C\c1ccc(OC(=O)c2ccccn2)cc1)C(N)=O` the value was 16.9 µM (active).
Regarding `O=C(Nc1nncs1)c1cc(-c2ccco2)nc2ccccc12`, the Potency is 19 µM (active).
As to `COc1ccc(C(=O)Oc2ccc(=O)n(-c3ccccc3)n2)cc1`, the Potency was 8.49 µM (active).
Take `Cc1cc(C)n2nc(SCCOc3ccccc3F)nc2n1`: the Potency was 15.1 µM (active).
Turning to `O=C(NCc1ccco1)C1CC2CCC1C2` (stereo not given), the “activity change, negative = inhibition” value is -4.68%.
Regarding `COC(=O)c1ccc(C23CC4(C2)[C@H](CN(CC2CCCCC2)[C@@H]4c2ccccc2)C3c2ccc(Cl)nc2)cc1` (stereo not given in full), the “activity change, negative = inhibition” value is -20.7%.
With `CC(=O)Nc1ccc(NC(=O)COc2ncnc3ccccc23)cc1`, the “activity change, negative = inhibition” value is -5.31%.
Turning to `Nc1[nH]nc2ncc3cc4ccccc4nc3c12`, the Potency is 15.1 µM (active).
As to `Cc1[nH]n(-c2cccc3ccccc23)c(=O)c1C=Nc1ccc2[nH]c(=O)[nH]c2c1`, the Potency is 7.57 µM (active).
Take `COc1cc2c(cc1OC)-c1cc(Nc3ccc(C)cc3)nc(=O)n1CC2`: the Potency was 5.36 µM (active).
Take `COc1ccc2[nH]cc(CCn3ccc(O)c(C/C=C/c4ccccc4)c3=O)c2c1`: the Potency was 21.3 µM (active).
`Cc1ccc(SCc2nc(N)nc(Nc3ccccc3C)n2)cc1C`: the “activity change, negative = inhibition” value is -27.8%.
Consider `COc1ccccc1CNC(=O)CSc1ccc(-c2ccccn2)nn1`, for which the Potency was 12 µM (active).
In the case of `COc1ccccc1OCC(=O)Nc1ccc(C(=O)Nc2ccccc2C(=O)O)cc1`, the Potency is 16.9 µM (active).
As for `CC1Cc2ccccc2N1NC(=O)c1ccc(Cl)c(S(N)(=O)=O)c1` (stereo not given), the “activity change, negative = inhibition” value is -5.79%.
